SMARCA2 activ – increases SMARCA2 function in MMTV reporter cells. MG213 cells, MMTV-luciferase reporter, dexamethasone, overnight. activation, % at 9.1 µM. actives 1% (n = 370,000). AID 652017; in the data active means activation above about 7.8%;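 further: 0% = vehicle wells and 100% = reference activator wells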
DAX1 inh-1 – inhibits human nuclear receptor DAX1; HEK293 Gal4-DAX1 luciferase reporter, luminescence; inhibition, % at 6.75 µM; actives 0.99% (n = 340,000); P51843; AID 504766;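 active means inhibition above the mean over all tested compounds plus 3 SD, cut at about 4.2% in these data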;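 further: 0% = DAX1-transfected cells with DMSO and 100% = empty-vector control cells with DMSO; inhibition shows as a rise in luminescence from relieved DAX1 repression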
Target sequence (P51843 207-470 limits assumed): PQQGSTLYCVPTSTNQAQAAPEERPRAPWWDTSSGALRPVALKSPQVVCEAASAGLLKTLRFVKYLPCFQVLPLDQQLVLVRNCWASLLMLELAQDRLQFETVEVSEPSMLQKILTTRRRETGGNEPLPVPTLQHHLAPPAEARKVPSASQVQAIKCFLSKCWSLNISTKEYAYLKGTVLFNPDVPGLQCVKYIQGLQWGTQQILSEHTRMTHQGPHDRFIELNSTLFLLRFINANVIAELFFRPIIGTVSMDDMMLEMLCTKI
hgDAF12 agonist – agonists of H. glycines DAF-12 nuclear receptor; HEK293 GAL4-hgDAF12 UAS-luciferase reporter, agonist luminescence; normalized to butyrate control; activation, % at 6.8 µM; actives 1.8% (n = 370,000); AID 687014;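 active means activation above a cutoff set at the mean of all screened compounds plus 3 SD, cut at about 10% in these data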;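 further: 0% = DMSO wells and 100% = sodium butyrate wells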
DAX1 inh-2 – blocks DAX1 repression of SF-1 activated StAR promoter | AID 652010 | HEK293T StAR-luciferase reporter, SF-1/DAX-1 repression relief | actives 1.1% (n = 370,000) | inhibition, % at 6.8 µM;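 active means inhibition above the mean over all tested compounds plus 3 SD, cut at about 3.6% in these data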;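 further: 0% = DAX-1 cells with DMSO and 100% = cells lacking DAX-1 with DMSO; higher inhibition means more luminescence from relief of DAX-1 repression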
hcDAF-12 act – H. contortus DAF-12 activation, primary screen; HEK293 hcDAF-12 lit1-tk-luc reporter, luminescence; 0% DMSO, 100% Δ7-dafachronic acid; activation, % at 6.8 µM; actives 1.4% (n = 370,000); AID 652067;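 active means activation above the mean of all tested compounds plus 3 SD, cut at about 5.5% in these data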;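 further: 100% = response to 3 µM Δ7-dafachronic acid high control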
ssDAF12 agonist – S. stercoralis DAF-12 activation, primary screen. HEK293 ssDAF-12/GRIP1 lit1-tk-luc reporter, luminescence; % of 3 µM dafachronic acid response. activation, % at 6.8 µM. actives 1% (n = 370,000). AID 652126;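 active means activation above the mean over all tested compounds plus 3 SD, cut at about 0.9% in these data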;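 further: 0% = DMSO-only wells and 100% = 3 µM delta7-dafachronic acid wells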
hgDAF12 conf – hgDAF-12 agonism, confirmation assay | HEK293 GAL4-hgDAF12 luciferase reporter, agonist mode; percent of butyrate response | activation, % at 6.8 µM | actives 80% (n = 3,300) | shares compounds with hgDAF12 agonist;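 active means mean activation over triplicate wells above the hit cutoff derived from the earlier primary screen, cut at about 11% in these data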;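 further: 0% = DMSO low control and 100% = 2 mM sodium butyrate high control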
LXR ag 2 – counter-screen for DAF-12 agonists: agonists of human LXR-beta; shares compounds with hgDAF12 agonist; HEK293 Gal4-LXR luciferase reporter, 24 h; activation, % at 6.8 µM; 3,300 tested, under 10 active; AID 743051;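 active means mean activation of the triplicate above a set limit carried over from the primary screen, none filed active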
Active calls of the source: *. The list is not random: actives were taken first. Their share in the collection is about 4.8%.

O=C(c1cc(-c2ccc(Cl)c(Cl)c2)on1)N1CCCCCC1 was read as SMARCA2 activ 2.2, DAX1 inh-1 0.9, hgDAF12 agonist 3.6, DAX1 inh-2 0.5, hcDAF-12 act 1.0 and ssDAF12 agonist -0.4.
`CCC(NC(=O)Cn1c(-c2ccccc2)cc(C(C)=O)c1C)c1ccccc1` (stereo unspecified) gave SMARCA2 activ -4.2, hgDAF12 agonist 0.0, DAX1 inh-2 1.6, hcDAF-12 act 1.4 and ssDAF12 agonist -1.2.
`Cc1cccc(Cn2nc(C)c(NC(=O)c3ccc(F)cc3)c2C)c1` gave SMARCA2 activ -1.9, DAX1 inh-1 0.4, hgDAF12 agonist 1.2, DAX1 inh-2 -1.1, hcDAF-12 act -0.4 and ssDAF12 agonist -1.1.
`Cc1cccc(-c2cccc3c4c([nH]c23)[C@@H]2C[C@H](N(C)C(=O)Nc3ccccc3C)[C@H]([C@H](C)O)C(=O)N2CC4)c1` gave SMARCA2 activ -4.2, hgDAF12 agonist -1.4, DAX1 inh-2 -2.5, hcDAF-12 act -3.1 and ssDAF12 agonist -1.1.
Screening O=C(Nc1ccc2nc3ccccc3nc2c1)c1ccccc1 returned SMARCA2 activ 4.2, DAX1 inh-1 0.6, hgDAF12 agonist 15.7*, DAX1 inh-2 3.0, hcDAF-12 act 4.5, ssDAF12 agonist 0.8, hgDAF12 conf 14.5* and LXR ag 2 1.0.
O=C(O)c1ccc(-c2nc(-c3ccccc3)cs2)cc1 was read as SMARCA2 activ 5.6, DAX1 inh-1 6.5*, hgDAF12 agonist 13.4*, DAX1 inh-2 2.7, hcDAF-12 act 2.3, ssDAF12 agonist -0.5, hgDAF12 conf 8.8 and LXR ag 2 0.5.
For COC(=O)N1N=C(c2ccc(Br)cc2)CC1(O)C(F)(F)F (stereo unspecified) the results were SMARCA2 activ 4.0, DAX1 inh-1 0.1, hgDAF12 agonist 13.6*, DAX1 inh-2 2.7, hcDAF-12 act 1.2, ssDAF12 agonist 1.6*, hgDAF12 conf 11.3* and LXR ag 2 0.5.
For C/C(=N\NC(=O)c1nn(C)c(C)c1Br)c1ccc(NC(=O)c2ccc(C)s2)cc1 the results were SMARCA2 activ 7.5, DAX1 inh-1 2.0, hgDAF12 agonist 17.4*, DAX1 inh-2 3.5, hcDAF-12 act 3.2, ssDAF12 agonist 0.1, hgDAF12 conf 7.4 and LXR ag 2 0.1.
CCOc1ccc(C(=O)Nc2ccc3[nH]ncc3c2)cc1 was read as SMARCA2 activ 4.9, DAX1 inh-1 -1.5, hgDAF12 agonist 15.8*, DAX1 inh-2 2.0, hcDAF-12 act 5.5, ssDAF12 agonist 0.5, hgDAF12 conf 14.9* and LXR ag 2 0.8.
COc1ccc(Cn2c(NC(=O)c3ccccc3)nc(Cc3ccccc3)c2-c2ccccc2)c(OC)c1 was read as SMARCA2 activ -3.5, hgDAF12 agonist 2.3, DAX1 inh-2 -0.7, hcDAF-12 act 1.2 and ssDAF12 agonist -1.2.
`Cc1ccc(-c2nc(C#N)c(NCC3CCCO3)o2)cc1` (stereo unspecified) gave SMARCA2 activ 1.5, DAX1 inh-1 1.9, hgDAF12 agonist 1.3, DAX1 inh-2 1.6, hcDAF-12 act 0.5 and ssDAF12 agonist -0.6.
Screening CC(=O)N1CCc2cc(N=NC3=C(O)CCCC3=O)ccc21 returned SMARCA2 activ 2.4, DAX1 inh-1 4.0, hgDAF12 agonist 15.5*, DAX1 inh-2 1.6, hcDAF-12 act 3.5, ssDAF12 agonist -0.6, hgDAF12 conf 16.0* and LXR ag 2 0.5.
For COc1ccc(S[C@]2(C(=O)N3CCN(c4ncccn4)CC3)CC(=O)N[C@@H]2c2ccc(OC)cc2)cc1 the results were SMARCA2 activ -2.2, hgDAF12 agonist 2.5, DAX1 inh-2 -1.4, hcDAF-12 act -1.0 and ssDAF12 agonist -0.2.
COc1cc(Cl)ccc1OCc1cc(C(=O)N2CCN(C)C(=O)[C@@H]2C)no1 was read as SMARCA2 activ -0.5, DAX1 inh-1 3.2, hgDAF12 agonist 14.5*, DAX1 inh-2 2.6, hcDAF-12 act 5.8*, ssDAF12 agonist -0.4, hgDAF12 conf 13.0* and LXR ag 2 0.5.

High-throughput results (PubChem BioAssay)
